Drawing on PubChem BioAssay (NCI), this text covers growth inhibition for 9 compounds.

This is part of a sample that, as a whole, favours compounds with a hit. Of some 79,000 tested, about 15% had one in any assay. A number with no mark means an inactive call. Active and inactive are the calls of the source. No stated cut-off is given here; in the data, active means growth inhibition above about 70%; inactive means the rest.

The nature of experiment [1]: NCI Yeast Anticancer Drug Screen. Data for the rad50 strain (AID 155).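 Further: 0% = growth of vehicle-only cultures of the same strain.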 The following applies: S. cerevisiae rad50 strain growth inhibition, active compounds read high. An outline of the steps: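 Compounds were tested on a yeast strain with an engineered DNA damage repair alteration; the reported value is growth inhibition normalised to vehicle treatment.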
Experiment [2] in a line: NCI Yeast Anticancer Drug Screen. Data for the mec2-1 strain (AID 157). Conditions: S. cerevisiae mec2-1 strain, active compounds read high. The essentials: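 Mutant yeast (mec2-1) grown with compound; growth inhibition relative to vehicle control reported.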
Experiment [3] in a line: NCI Yeast Anticancer Drug Screen. Data for the sgs1 mgt1 strain (AID 161).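 Further: 0% = growth of cultures given vehicle only.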 The following applies: S. cerevisiae sgs1 mgt1 strain, active compounds read high. The essentials: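 Percent growth inhibition was derived by comparing compound-exposed mutant yeast with vehicle-exposed cultures. The strain carries alterations in DNA damage repair.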
The nature of experiment [4]: NCI Yeast Anticancer Drug Screen. Data for the cln2 rad14 strain (AID 165).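 Further: 0% = growth equal to vehicle treated cultures.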 Conditions: S. cerevisiae cln2 rad14 strain, active compounds read high. The essentials:
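Readout is yeast growth inhibition versus vehicle-treated controls, using a strain with cln2 and rad14 alterations exposed to compound.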

Experiment [5] in a line: NCI Yeast Anticancer Drug Screen. Data for the bub3 strain (AID 167). The following applies: S. cerevisiae bub3 mutant strain, active compounds read high. An outline of the steps: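 Growth of a checkpoint-deficient yeast mutant is measured after compound exposure. Values represent inhibition relative to vehicle.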
Experiment [6] in a line: NCI Yeast Anticancer Drug Screen. Data for the mlh1 rad18 strain (AID 175). Conditions: S. cerevisiae mlh1 rad18 strain growth inhibition, active compounds read high. An outline of the steps: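 Genetically defined yeast (DNA repair-deficient) exposed to compounds; growth inhibition determined relative to vehicle.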
The mark [7] stands for this setting: at 5.0 µM (retest, dose inferred, filed as 0.5).
Setting [8] is: at 50.0 µM (retest, dose inferred, filed as 5.0).

`CN(Cc1cnc2nc(N)nc(N)c2n1)c1ccc(C(=O)NC(CCC(=O)O)C(=O)O)c(Cl)c1Cl` (configuration not stated): the growth inhibition is -4% in experiment [1] (setting [7]); 79% (active) in experiment [1] (setting [8]); 94.2% (active) in experiment [1] (at 50.0 µM); 41% in experiment [2] (setting [7]); 98% (active) in experiment [2] (setting [8]); 98.2% (active) in experiment [2] (at 50.0 µM). Besides, the growth inhibition in experiment [3] (setting [7]) is -5%; in experiment [3] (setting [8]), 55%; in experiment [3] (at 50.0 µM), 85.5% (active); in experiment [4] (setting [7]), -8%; in experiment [4] (setting [8]) it was -13%; in experiment [4] (at 50.0 µM) it was -11.2%. Further, the growth inhibition in experiment [5] (setting [7]) was -21%; in experiment [5] (setting [8]) it was 64%; in experiment [5] (at 50.0 µM), 77.5% (active); in experiment [6] (setting [7]) it was 13%; in experiment [6] (setting [8]), 82% (active); in experiment [6] (at 50.0 µM), 88.2% (active).

Consider `CN(C)C(=S)SN(C)C(=O)Nc1ccccc1`, for which the growth inhibition in experiment [1] (setting [7]) was -5%; in experiment [1] (setting [8]) it was 96% (active); in experiment [1] (at 50.0 µM), 70.3% (active); in experiment [2] (setting [7]), -7%; in experiment [2] (setting [8]) it was 96% (active); in experiment [2] (at 50.0 µM) it was 73% (active). The growth inhibition in experiment [3] (setting [7]) is -6%; in experiment [3] (setting [8]), 96% (active); in experiment [3] (at 50.0 µM) it was 94% (active); in experiment [4] (setting [7]), -13%; in experiment [4] (setting [8]), 95% (active); in experiment [4] (at 50.0 µM) it was -9%. Also, the growth inhibition in experiment [5] (setting [7]) is -4%; in experiment [5] (setting [8]) it was 95% (active); in experiment [5] (at 50.0 µM) it was 92.2% (active); in experiment [6] (setting [7]), -3%; in experiment [6] (setting [8]), 96% (active); in experiment [6] (at 50.0 µM), 86.1% (active).

On to `CC1=C(C(=O)Nc2ccccc2)C(c2ccc(Cl)c(Cl)c2)C(C(=O)Nc2ccccc2)=C(C)N1`, for which the growth inhibition is 26% in experiment [1] (setting [7]); 26% in experiment [1] (setting [8]); 89% (active) in experiment [1] (at 50.0 µM); 21% in experiment [2] (setting [7]); 21% in experiment [2] (setting [8]); 92.8% (active) in experiment [2] (at 50.0 µM). Moreover, the growth inhibition is 29% in experiment [3] (setting [7]); 29% in experiment [3] (setting [8]); 91.1% (active) in experiment [3] (at 50.0 µM); 8% in experiment [4] (setting [7]); 8% in experiment [4] (setting [8]); 91% (active) in experiment [4] (at 50.0 µM). For the same compound, the growth inhibition in experiment [5] (setting [7]) is 1%; in experiment [5] (setting [8]) it was 1%; in experiment [5] (at 50.0 µM), 91.5% (active); in experiment [6] (setting [7]), 25%; in experiment [6] (setting [8]), 25%; in experiment [6] (at 50.0 µM) it was 90.6% (active).

`FC(F)(F)c1cccc(Nc2ccc3cnc4ccccc4c3c2)c1`: the growth inhibition in experiment [1] (setting [7]) was 6%; in experiment [1] (setting [8]) it was 92% (active); in experiment [1] (at 50.0 µM), 94.7% (active); in experiment [2] (setting [7]) it was -19%; in experiment [2] (setting [8]), 97% (active); in experiment [2] (at 50.0 µM) it was 95.2% (active). Moreover, the growth inhibition in experiment [3] (setting [7]) was -1%; in experiment [3] (setting [8]), 97% (active); in experiment [3] (at 50.0 µM), 96.6% (active); in experiment [4] (setting [7]), -5%; in experiment [4] (setting [8]), 95% (active); in experiment [4] (at 50.0 µM), 92.5% (active). Moreover, the growth inhibition in experiment [5] (setting [7]) was -2%; in experiment [5] (setting [8]), 95% (active); in experiment [5] (at 50.0 µM) it was 95.2% (active); in experiment [6] (setting [7]), 17%; in experiment [6] (setting [8]), 95% (active); in experiment [6] (at 50.0 µM), 93.3% (active).

Turning to `CN(C)CCC1(C2=CCCC2)CC/C(=C\c2ccc(Cl)cc2)C1=O` (configuration not stated), the growth inhibition in experiment [1] (setting [7]) is 24%; in experiment [1] (setting [8]) it was 86% (active); in experiment [1] (at 50.0 µM), 94.3% (active); in experiment [2] (setting [7]) it was 28%; in experiment [2] (setting [8]), 96% (active); in experiment [2] (at 50.0 µM), 94.3% (active). Moreover, the growth inhibition was 26% in experiment [3] (setting [7]); 97% (active) in experiment [3] (setting [8]); 94% (active) in experiment [3] (at 50.0 µM); 31% in experiment [4] (setting [7]); 97% (active) in experiment [4] (setting [8]); 92.3% (active) in experiment [4] (at 50.0 µM). Also, the growth inhibition in experiment [5] (setting [7]) is 37%; in experiment [5] (setting [8]), 98% (active); in experiment [5] (at 50.0 µM), 92.2% (active); in experiment [6] (setting [7]), 33%; in experiment [6] (setting [8]) it was 97% (active); in experiment [6] (at 50.0 µM) it was 87.5% (active).

As for `O=[N+]([O-])c1ccc(Sc2ccsc2)c([N+](=O)[O-])c1`, the growth inhibition in experiment [1] (setting [7]) is 4%; in experiment [1] (setting [8]), 79% (active); in experiment [1] (at 50.0 µM) it was 46.5%; in experiment [2] (setting [7]), 14%; in experiment [2] (setting [8]) it was 87% (active); in experiment [2] (at 50.0 µM) it was 34.5%. Further, the growth inhibition is 21% in experiment [3] (setting [7]); 93% (active) in experiment [3] (setting [8]); 48.5% in experiment [3] (at 50.0 µM); 4% in experiment [4] (setting [7]); 61% in experiment [4] (setting [8]); 31.8% in experiment [4] (at 50.0 µM). For the same compound, the growth inhibition is 11% in experiment [5] (setting [7]); 86% (active) in experiment [5] (setting [8]); 41.5% in experiment [5] (at 50.0 µM); 45% in experiment [6] (setting [7]); 96% (active) in experiment [6] (setting [8]); 78.8% (active) in experiment [6] (at 50.0 µM).

For the compound `O=C(O)c1ccccc1-c1c2ccc(=O)c(Br)c-2oc2c(Br)c(O)ccc12`, the growth inhibition is 13% in experiment [1] (setting [7]); 93% (active) in experiment [1] (setting [8]); 87.5% (active) in experiment [1] (at 50.0 µM); 42% in experiment [2] (setting [7]); 99% (active) in experiment [2] (setting [8]); 98% (active) in experiment [2] (at 50.0 µM). In addition, the growth inhibition in experiment [3] (setting [7]) is 33%; in experiment [3] (setting [8]), 98% (active); in experiment [3] (at 50.0 µM), 99.5% (active); in experiment [4] (setting [7]), 14%; in experiment [4] (setting [8]), 96% (active); in experiment [4] (at 50.0 µM), 97.5% (active). In addition, the growth inhibition in experiment [5] (setting [7]) is -1%; in experiment [5] (setting [8]), 96% (active); in experiment [5] (at 50.0 µM), 96.4% (active); in experiment [6] (setting [7]), 49%; in experiment [6] (setting [8]) it was 97% (active); in experiment [6] (at 50.0 µM), 97.8% (active).

Regarding `CC(=O)Nc1ccc2c(ccc3cccc[n+]32)c1`, the growth inhibition is -2% in experiment [1] (setting [7]); 0% in experiment [1] (setting [8]); 96.7% (active) in experiment [1] (at 50.0 µM); -10% in experiment [2] (setting [7]); -6% in experiment [2] (setting [8]); 97.2% (active) in experiment [2] (at 50.0 µM). For the same compound, the growth inhibition in experiment [3] (setting [7]) was 1%; in experiment [3] (setting [8]), 10%; in experiment [3] (at 50.0 µM), 95.8% (active); in experiment [4] (setting [7]), -2%; in experiment [4] (setting [8]) it was -6%; in experiment [4] (at 50.0 µM), 95.2% (active). The growth inhibition in experiment [5] (setting [7]) was -7%; in experiment [5] (setting [8]), -13%; in experiment [5] (at 50.0 µM), 96.5% (active); in experiment [6] (setting [7]), -1%; in experiment [6] (setting [8]) it was -3%; in experiment [6] (at 50.0 µM), 96.3% (active).

Turning to `CC(=O)Nc1ccc(N=Cc2cc(Cl)cc(Cl)c2O)cc1`, the growth inhibition is 82% (active) in experiment [1] (setting [7]); 99% (active) in experiment [1] (setting [8]); 80.2% (active) in experiment [1] (at 50.0 µM); 90% (active) in experiment [2] (setting [7]); 99% (active) in experiment [2] (setting [8]); 73.5% (active) in experiment [2] (at 50.0 µM). In addition, the growth inhibition is 97% (active) in experiment [3] (setting [7]); 95% (active) in experiment [3] (setting [8]); 89.3% (active) in experiment [3] (at 50.0 µM); 54% in experiment [4] (setting [7]); 94% (active) in experiment [4] (setting [8]); 53% in experiment [4] (at 50.0 µM). The growth inhibition in experiment [5] (setting [7]) was 97% (active); in experiment [5] (setting [8]) it was 97% (active); in experiment [5] (at 50.0 µM), 81.7% (active); in experiment [6] (setting [7]) it was 80% (active); in experiment [6] (setting [8]), 99% (active); in experiment [6] (at 50.0 µM), 65.8%.
